These results are taken from PubChem BioAssay (NCI).

Compounds without any hit were thinned out: in the full panel of roughly 83,000, 20% have a hit.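 96-well plates, one dose, 48 hours. Percent growth reported; active if below 10.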 Values without a mark were called inactive. The source made the active and inactive calls.

Some test systems named below: DU-145 prostate; K-562 leukemia; MALME-3M melanoma; MDA-MB-231 breast; RXF 393 renal; SF-268 CNS; SF-295 CNS; SF-539 CNS; UACC-257 melanoma; M14 melanoma.
Holding throughout (test): NCI-60 one-dose screen, 48 h (100 = growth as untreated, 0 = no growth, -100 = all killed)
Conditions in all cases: 10 µM unless noted

`Fc1cc(F)cc(C(c2c[nH]c3ccccc23)c2c[nH]c3ccccc23)c1`: the growth with DU-145 prostate is 105%; with K-562 leukemia, 118%; with MALME-3M melanoma it was 130%; in the test on MDA-MB-231 breast, 86.6%; with RXF 393 renal, 115%; with SF-268 CNS it was 97.6%. Besides, the growth in the test with SF-295 CNS is 78.6%; in the test on SF-539 CNS, 106%; in the test with UACC-257 melanoma, 99.8%; in the test on M14 melanoma, 98%.
As to `CN(Cc1ccc(C(F)(F)F)cc1)CC(O)C(=O)Nc1ccc(Cl)cc1` (stereo not given), the growth in the test on DU-145 prostate was -51.4% (active); with K-562 leukemia, -36% (active); in the test on MALME-3M melanoma, 12.8%; with MDA-MB-231 breast, 26%; in the test on RXF 393 renal it was 12.9%; in the test on SF-268 CNS it was 31.9%. Besides, the growth in the test with SF-295 CNS is -69.5% (active); in the test on SF-539 CNS, 21.9%; in the test with UACC-257 melanoma, 1.78% (active); in the test with M14 melanoma it was -49.8% (active).
On to `Cc1nnc(-n2c(O)cc(=O)n(-c3ccccc3)c2=S)nc1/C=C/c1ccc(N(C)C)cc1`, for which the growth with DU-145 prostate is 73.7%; in the test with K-562 leukemia, 30.1%; in the test on MALME-3M melanoma, 63.3%; in the test on MDA-MB-231 breast, 45.6%; in the test on RXF 393 renal, 83.3%; in the test with SF-268 CNS, 78.4%. Further, the growth in the test with SF-295 CNS was 62%; in the test with SF-539 CNS, 66%; in the test on UACC-257 melanoma, 35.3%; with M14 melanoma it was 49.8%.
As to `COc1ccc2cc(-c3ccc(NC(C)=O)c(=O)o3)ccc2c1`, the growth with DU-145 prostate was 103%; with K-562 leukemia, 81.4%; in the test on MALME-3M melanoma it was 101%; with MDA-MB-231 breast, 110%; with RXF 393 renal it was 98.3%; with SF-268 CNS it was 95.5%. Also, the growth in the test on SF-295 CNS is 100%; in the test on SF-539 CNS it was 96.7%; in the test on UACC-257 melanoma, 89.3%; in the test on M14 melanoma, 94.3%.
With `O=C(/C=C(/C=C/c1cccc2[nH]ccc12)OB(F)F)/C=C/c1cccc2[nH]ccc12`, the growth was 2.94% (active) in the test with DU-145 prostate; -2.54% (active) with K-562 leukemia; -26.9% (active) in the test on MALME-3M melanoma; -10.7% (active) in the test with MDA-MB-231 breast; -87.2% (active) in the test with RXF 393 renal; 2.01% (active) with SF-268 CNS. Moreover, the growth with SF-295 CNS is -49.5% (active); in the test with SF-539 CNS, -25.8% (active); with UACC-257 melanoma, -47.3% (active); with M14 melanoma, -34.2% (active).
`COc1ccc(OC)c(-c2c(C#N)c(-c3cccs3)nc3c2c(-c2ccccc2)nn3-c2ccccc2)c1`: the growth in the test with DU-145 prostate is 111%; in the test with K-562 leukemia, 106%; in the test on MALME-3M melanoma, 106%; with MDA-MB-231 breast, 105%; in the test with RXF 393 renal, 109%; in the test with SF-268 CNS, 97.4%. The growth with SF-295 CNS was 101%; in the test on SF-539 CNS, 93.5%; in the test on UACC-257 melanoma, 105%; in the test with M14 melanoma it was 105%.
For the compound `CC(C)=NNc1ccccn1`, the growth is 48.4% in the test with DU-145 prostate; 59.2% with K-562 leukemia; 48.5% in the test on MALME-3M melanoma; 36.4% in the test on MDA-MB-231 breast; 69.8% in the test with RXF 393 renal; 43.7% with SF-268 CNS. For the same compound, the growth in the test with SF-295 CNS was 67.6%; in the test with SF-539 CNS, 43.5%; with UACC-257 melanoma, 11.9%; in the test with M14 melanoma, 35.8%.
In the case of `COC(=O)c1cc(-c2ccccc2)[nH]c1N/N=C/c1c(Cl)cccc1Cl`, the growth in the test with DU-145 prostate is -5.4% (active); in the test with K-562 leukemia, -21.8% (active); in the test on MALME-3M melanoma it was -15.2% (active); with MDA-MB-231 breast, 10.5%; with RXF 393 renal, -18.7% (active); in the test on SF-268 CNS it was 33.1%. Moreover, the growth with SF-295 CNS is -59.5% (active); in the test with SF-539 CNS, -33.3% (active); in the test with UACC-257 melanoma, 51%; in the test with M14 melanoma, -12.3% (active).
In the case of `C=CCn1c(SCC(=O)Nc2ccc(C(=O)/C=C/c3cc4cc(OC)ccc4nc3Cl)cc2)nnc1-c1ccc(Br)cc1`, the growth in the test with DU-145 prostate is 86.1%; with K-562 leukemia, 46.3%; in the test with MALME-3M melanoma it was 92.5%; in the test on MDA-MB-231 breast, 80.5%; in the test with RXF 393 renal, 83.2%; with SF-268 CNS it was 76%. The growth with SF-295 CNS was 92.1%; with SF-539 CNS, 89.5%; in the test with UACC-257 melanoma, 79.8%; in the test on M14 melanoma it was 90.1%.
For `C1=CN2CC(c3ccccc3)=NNC2c2ccccc21` (stereo not given), the growth in the test on DU-145 prostate is 113%; in the test with K-562 leukemia, 48.6%; in the test on MALME-3M melanoma it was 80.4%; with MDA-MB-231 breast it was 63.4%; with RXF 393 renal it was 90%; with SF-268 CNS it was 106%. Moreover, the growth is 104% in the test on SF-295 CNS, 92.6% with SF-539 CNS, 97.1% in the test on UACC-257 melanoma and 94.1% in the test on M14 melanoma.
Turning to `N#C/C(=C\c1ccc2ccccc2c1)c1cc2ccccc2[nH]1`, the growth with DU-145 prostate is 59.5%; with K-562 leukemia, 19.4%; with MALME-3M melanoma it was 45%; in the test with MDA-MB-231 breast, 41.5%; with RXF 393 renal, 29.3%; with SF-268 CNS, 54.2%. The growth with SF-295 CNS is 33%; in the test with SF-539 CNS, 32.9%; in the test with UACC-257 melanoma, 63.2%; with M14 melanoma, 18%.
Turning to `COc1ccc2[nH]cc(-c3nc(-c4c[nH]c5ccncc45)cs3)c2c1`, the growth is 32.9% in the test on DU-145 prostate; -37.9% (active) in the test with K-562 leukemia; -77.5% (active) in the test on MALME-3M melanoma; -35% (active) with MDA-MB-231 breast; -0.983% (active) in the test with RXF 393 renal; 65.3% in the test on SF-268 CNS. The growth with SF-295 CNS is -57.1% (active); in the test on SF-539 CNS, -83.4% (active); in the test with UACC-257 melanoma, 82%; in the test on M14 melanoma it was -74% (active).
Consider `CS(=O)(=O)c1cccc(-c2c(-c3cccc(OS(N)(=O)=O)c3)nc3sccn23)c1`, for which the growth in the test on DU-145 prostate is 113%; in the test on K-562 leukemia, 100%; with MALME-3M melanoma it was 102%; with MDA-MB-231 breast, 93%; in the test on RXF 393 renal, 107%; with SF-268 CNS, 101%. The growth in the test on SF-295 CNS is 98.3%; in the test with SF-539 CNS, 93.5%; in the test on UACC-257 melanoma, 106%; with M14 melanoma, 105%.
